# Measured values: PubChem BioAssay (NCI)
# This is part of a sample that, as a whole, favours compounds with a hit. Of some 79,000 tested, about 15% had one in any assay. Unmarked numbers belong to inactive results. Activity calls are given as the source filed them. No stated cut-off is given here; in the data, active means growth inhibition above about 70%; inactive means the rest.
# Key:
# [1] = NCI Yeast Anticancer Drug Screen. Data for the rad52 strain (AID 147);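 further: 0% = growth of vehicle-treated control cultures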; conditions: S. cerevisiae rad52 mutant growth inhibition, active compounds read high
# Procedure, shortened: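 Here a repair-compromised yeast strain receives each compound; its growth is then quantified and normalised to vehicle-only controls.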
# [2] = NCI Yeast Anticancer Drug Screen. Data for the wt1 strain (AID 149);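 further: 0% = growth of vehicle-treated wt1 cultures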; conditions: S. cerevisiae wt1 strain (SPY 50644) growth inhibition, active compounds read high
# Procedure, shortened: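 Readout: yeast growth inhibition, normalised to vehicle controls, in the wt1 strain exposed to test compounds.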
# [3] = NCI Yeast Anticancer Drug Screen. Data for the rad50EPP+ strain (AID 151);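 further: 0% = growth of vehicle-treated control cultures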; conditions: S. cerevisiae rad50 mutant strain, active compounds read high
# Procedure, shortened: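 Read-out is yeast growth inhibition relative to vehicle; cells used were the rad50EPP+ strain.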
# [4] = NCI Yeast Anticancer Drug Screen. Data for the mgt1 strain (AID 153); conditions: S. cerevisiae mgt1 mutant growth inhibition, active compounds read high
# Procedure, shortened: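 Measured: inhibition of mgt1 yeast growth by compound, normalized to vehicle-treated cultures.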
# [5] = NCI Yeast Anticancer Drug Screen. Data for the rad50 strain (AID 155);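 further: 0% = growth of vehicle-only cultures of the same strain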; conditions: S. cerevisiae rad50 strain growth inhibition, active compounds read high
# Procedure, shortened: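 Compounds were tested on a yeast strain with an engineered DNA damage repair alteration; the reported value is growth inhibition normalised to vehicle treatment.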
# [6] = NCI Yeast Anticancer Drug Screen. Data for the mec2-1 strain (AID 157); conditions: S. cerevisiae mec2-1 strain, active compounds read high
# Procedure, shortened: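 Using mec2-1 yeast: add compound, measure growth, express inhibition versus vehicle-treated cultures.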
# [7] = NCI Yeast Anticancer Drug Screen. Data for the rad14 strain (AID 159);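 further: 0% = growth of vehicle-treated control cultures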; conditions: S. cerevisiae rad14 strain growth inhibition, active compounds read high
# Procedure, shortened: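 Compound-treated yeast with a defined DNA-repair lesion; growth inhibition normalised to vehicle-treated cultures.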
# [8] = NCI Yeast Anticancer Drug Screen. Data for the sgs1 mgt1 strain (AID 161);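 further: 0% = growth of cultures given vehicle only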; conditions: S. cerevisiae sgs1 mgt1 strain, active compounds read high
# Procedure, shortened: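 Yeast cells carrying a defined DNA-repair defect were exposed to test compounds. Growth inhibition was measured relative to vehicle-treated controls.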
# [9] = NCI Yeast Anticancer Drug Screen. Data for the CLN2oe strain (AID 163);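 further: 0% = growth of vehicle-only control cultures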; conditions: S. cerevisiae CLN2oe strain, active compounds read high
# Procedure, shortened: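 Whole-cell yeast growth assay. A strain engineered for altered cell-cycle control received compound, and inhibition relative to vehicle-treated cultures was recorded.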
# [10] = NCI Yeast Anticancer Drug Screen. Data for the cln2 rad14 strain (AID 165);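 further: 0% = growth equal to vehicle treated cultures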; conditions: S. cerevisiae cln2 rad14 strain, active compounds read high
# Procedure, shortened: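 Yeast strain cln2 rad14, bearing defects in cell cycle control and DNA repair, serves as the test system; values reflect growth inhibition compared with vehicle.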
# [11] = NCI Yeast Anticancer Drug Screen. Data for the bub3 strain (AID 167); conditions: S. cerevisiae bub3 mutant strain, active compounds read high
# Procedure, shortened: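 Growth of a checkpoint-deficient yeast mutant is measured after compound exposure. Values represent inhibition relative to vehicle.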
# [12] = NCI Yeast Anticancer Drug Screen. Data for the wt2 strain (AID 169);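 further: 0% = growth of vehicle-treated yeast cultures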; conditions: S. cerevisiae wt2 strain growth inhibition, active compounds read high
# Procedure, shortened: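 Treated yeast vs. vehicle-treated yeast: growth inhibition determined.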
# [13] = NCI Yeast Anticancer Drug Screen. Data for the mlh1 strain (AID 171);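 further: 0% = growth of vehicle-treated control cultures of the same strain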; conditions: S. cerevisiae mlh1 strain growth inhibition, active compounds read high
# Procedure, shortened: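 A yeast strain with a defined genetic lesion serves as the test organism. Cultures receive compound or vehicle, and growth is measured.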
# [14] = NCI Yeast Anticancer Drug Screen. Data for the mlh1 rad18 strain (AID 175); conditions: S. cerevisiae mlh1 rad18 strain growth inhibition, active compounds read high
# Procedure, shortened: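 Steps: expose repair-defective yeast to compound; measure growth; express inhibition against vehicle-treated controls.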
# [15] = NCI Yeast Anticancer Drug Screen. Data for the rad18 strain (AID 177); conditions: S. cerevisiae rad18 mutant growth inhibition, active compounds read high
# Procedure, shortened: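 Measured value is growth inhibition of a yeast strain bearing a DNA repair alteration, referenced to vehicle-treated cells.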
# [16] = at 5.0 µM (retest, dose inferred, filed as 0.5)
# [17] = at 50.0 µM (retest, dose inferred, filed as 5.0)
structure (smiles),measurement,setting,value
O=C1c2cccc3cccc(c23)C(=O)N1CCNCCN1C(=O)c2cccc3cccc(c23)C1=O,growth inhibition,[1]; at 1.2 µM,1%
same,growth inhibition,[1]; at 3.7 µM,3%
same,growth inhibition,[1]; at 11.0 µM,5%
same,growth inhibition,[1]; at 33.0 µM,14%
same,growth inhibition,[1]; at 100.0 µM,34%
same,growth inhibition,[2]; at 1.2 µM,0%
same,growth inhibition,[2]; at 3.7 µM,0%
same,growth inhibition,[2]; at 11.0 µM,-1%
same,growth inhibition,[2]; at 33.0 µM,1%
same,growth inhibition,[2]; at 100.0 µM,5%
same,growth inhibition,[3]; at 1.2 µM,-1%
same,growth inhibition,[3]; at 3.7 µM,0%
same,growth inhibition,[3]; at 11.0 µM,0%
same,growth inhibition,[3]; at 33.0 µM,2%
same,growth inhibition,[3]; at 100.0 µM,10%
same,growth inhibition,[4]; at 1.2 µM,-3%
same,growth inhibition,[4]; at 3.7 µM,0%
same,growth inhibition,[4]; at 11.0 µM,-1%
same,growth inhibition,[4]; at 33.0 µM,1%
same,growth inhibition,[4]; at 100.0 µM,2%
same,growth inhibition,[5]; at 1.2 µM,1%
same,growth inhibition,[5]; at 3.7 µM,3%
same,growth inhibition,[5]; [16],19%
same,growth inhibition,[5]; at 11.0 µM,6%
same,growth inhibition,[5]; at 33.0 µM,21%
same,growth inhibition,[5]; [17],84% (active)
same,growth inhibition,[5]; at 50.0 µM,86.1% (active)
same,growth inhibition,[5]; at 100.0 µM,53%
same,growth inhibition,[6]; at 1.2 µM,-3%
same,growth inhibition,[6]; at 3.7 µM,-4%
same,growth inhibition,[6]; [16],6%
same,growth inhibition,[6]; at 11.0 µM,-3%
same,growth inhibition,[6]; at 33.0 µM,2%
same,growth inhibition,[6]; [17],4%
same,growth inhibition,[6]; at 50.0 µM,26.4%
same,growth inhibition,[6]; at 100.0 µM,5%
same,growth inhibition,[7]; at 1.2 µM,0%
same,growth inhibition,[7]; at 3.7 µM,1%
same,growth inhibition,[7]; at 11.0 µM,0%
same,growth inhibition,[7]; at 33.0 µM,-1%
same,growth inhibition,[7]; at 100.0 µM,4%
same,growth inhibition,[8]; [16],5%
same,growth inhibition,[8]; [17],10%
same,growth inhibition,[8]; at 50.0 µM,15.5%
same,growth inhibition,[9]; at 1.2 µM,-1%
same,growth inhibition,[9]; at 3.7 µM,-2%
same,growth inhibition,[9]; at 11.0 µM,4%
same,growth inhibition,[9]; at 33.0 µM,-1%
same,growth inhibition,[9]; at 100.0 µM,-1%
same,growth inhibition,[10]; [16],6%
same,growth inhibition,[10]; [17],6%
same,growth inhibition,[10]; at 50.0 µM,15.9%
same,growth inhibition,[11]; at 1.2 µM,0%
same,growth inhibition,[11]; at 3.7 µM,1%
same,growth inhibition,[11]; [16],2%
same,growth inhibition,[11]; at 11.0 µM,-2%
same,growth inhibition,[11]; at 33.0 µM,-4%
same,growth inhibition,[11]; [17],1%
same,growth inhibition,[11]; at 50.0 µM,0.65%
same,growth inhibition,[11]; at 100.0 µM,-3%
same,growth inhibition,[12]; at 1.2 µM,0%
same,growth inhibition,[12]; at 3.7 µM,0%
same,growth inhibition,[12]; at 11.0 µM,0%
same,growth inhibition,[12]; at 33.0 µM,1%
same,growth inhibition,[12]; at 100.0 µM,5%
same,growth inhibition,[13]; at 1.2 µM,0%
same,growth inhibition,[13]; at 3.7 µM,-3%
same,growth inhibition,[13]; at 11.0 µM,-1%
same,growth inhibition,[13]; at 33.0 µM,0%
same,growth inhibition,[13]; at 100.0 µM,2%
same,growth inhibition,[14]; [16],4%
same,growth inhibition,[14]; [17],18%
same,growth inhibition,[14]; at 50.0 µM,7.55%
same,growth inhibition,[15]; at 1.2 µM,-3%
same,growth inhibition,[15]; at 3.7 µM,-2%
same,growth inhibition,[15]; at 11.0 µM,-1%
same,growth inhibition,[15]; at 33.0 µM,-1%
same,growth inhibition,[15]; at 100.0 µM,6%
